Measurements published in PubChem BioAssay (EPA / NIEHS).
Several values for one entry are separate records, joined by “and”; a condition that tells them apart may be missing. Equal values may be shown once. Where a structure was tested more than once in an assay, its records may differ in their call. Activity calls are given as the source filed them. How the source made its calls: active means hit-call score of the fitted dose curve at least 0.9, where 1 is the maximum; inactive means score below 0.9.

Assay: CCTE_Mundy_HCI_Cortical_Synap_Neur_Matur_CellBodySpotCount: CCTE's Synaptogenesis and Neurite Maturation Assay in rat cortical cells for Cell Body Spot Count, Mundy Lab (AID 2284223)
Method: CCTE_Mundy_HCI_Cortical_Synap&Neurite_Matur is a multiplexed, cell-based-readout assay that uses rat primary cortical cells with measurements taken at 288.33 hours after chemical dosing in a microplate: 96-well plate.CCTE_Mundy_HCI_Cortical_Synap_Neur_Matur_CellBodySpotCount is one of eight components of the CCTE_Mundy_HCI_Cortical_Synap&Neurite_Matur assay. It measures synaptogenesis and neurite maturation related to number of cell body-associated synapses (synaptophysin puncta) per neuron using High Content Imaging of fluorescently labelled markers.[…] Using a type of morphology reporter, loss -of-signal activity can be used to understand developmental effects.
Cells are plated onto 96 well plates and allowed 2 hr for attachment to the substrate. At days in vitro (DIV) 5, Cytosine Arabinoside (AraC) is added to arrest glial cell growth. Chemicals are dosed and a media change is performed at DIV 7 of differentiation and is continued through DIV 12 when the experiment is terminated. Cells are fixed with […] and Hoechst Dye. Cells are stained using Millipore Mouse anti-MAP2MAB3418 (1:800) and Millipore Rabbit anti-Synaptophysinsc-1750 (1:250) primary antibodies and Alexa Fluor-488 goat anti-mouse and AlexaFluor-546 goat anti-rabbit secondary antibodies to label neuronal cell nuclei, synapses and neurites. A Cellomics ArrayScan VTi HCS Reader is used for automated image acquisition and analysis of neurite outgrowth.

SMILES	outcome	AC50
CCOP(=S)(OCC)Oc1ccc2c(C)c(Cl)c(=O)oc2c1	inactive	–
COP(=O)(OC)OC(Br)C(Cl)(Cl)Br (stereo not given)	inactive	9.92 µM (active)
CCOP(=S)(OCC)SCCSCC	inactive	–
CCOP(=O)(OCC)Oc1cc(C)nc(C(C)C)n1	inactive	–
CCOP(=S)(Oc1cnc(C(C)(C)C)nc1)OC(C)C (stereo not given)	inactive	14.6 µM (active)
CON=C(C(=O)OC)c1ccccc1CON=C(C)c1cccc(C(F)(F)F)c1	–	3.43 µM (active)
CCCCSP(=O)(SCCCC)SCCCC	inactive	22.9 µM (active)
CCOP(=S)(OCC)Oc1ccc([N+](=O)[O-])cc1	inactive	–
C[N+]1(C)CCCCC1	inactive	–
CN(C)[C@@H]1C(=O)C(C(N)=O)=C(O)[C@@]2(O)C(=O)C3=C(O)c4c(O)cccc4[C@@](C)(O)[C@H]3[C@H](O)[C@@H]12	–	50 µM (active)
CSC1=N[C@@](C)(c2ccccc2)C(=O)N1Nc1ccccc1	inactive	–
S=C1NCCN1	inactive	–
CCOP(=S)(OCC)Oc1cc(C)nc(C(C)C)n1	inactive	–
CC(C)N(C(=O)SCC(Cl)=C(Cl)Cl)C(C)C	–	24.1 µM (active)
O=[N+]([O-])c1cc(C(F)(F)F)c(Cl)c([N+](=O)[O-])c1Nc1ncc(C(F)(F)F)cc1Cl	–	1.9 µM (active)
CC(=NC#N)N(C)Cc1ccc(Cl)nc1	inactive	–
CCOP(=S)(OCC)OC(Cl)C(Cl)(Cl)Cl (stereo not given)	inactive	16.7 µM (active)
CN1COCN(Cc2cnc(Cl)s2)C1=N[N+](=O)[O-]	inactive	–
CCOP(=O)(SC(C)CC)N1CCSC1=O (stereo not given)	inactive	–
CCCSP(=O)(OCC)SCCC	inactive	–
CC1=NNC(=O)N(/N=C/c2cccnc2)C1	inactive	–
CC[C@H](C)[C@H]1O[C@]2(C=C[C@@H]1C)C[C@@H]1C[C@@H](C/C=C(\C)[C@@H](O[C@H]3C[C@H](OC)[C@@H](O[C@H]4C[C@H](OC)[C@@H](NC)[C@H](C)O4)[C@H](C)O3)[C@@H](C)/C=C/C=C3\CO[C@@H]4[C@H](O)C(C)=C[C@@H](C(=O)O1)[C@]34O)O2	–	1.12 µM (active) and 1.1 µM (active)
COP(=O)(NC(C)=O)SC (stereo not given)	inactive	–
CCOC(=O)CC(SP(=O)(OC)OC)C(=O)OCC (stereo not given)	inactive	–
CCCSP(=O)(OCC)Oc1ccc(Br)cc1Cl (stereo not given)	inactive	–
CCOP(=O)(NC(C)C)Oc1ccc(SC)c(C)c1 (stereo not given)	inactive	–
